An excerpt weighted towards active compounds, which were near 12% of everything screened.
G9a inh – inhibitors of human histone lysine methyltransferase G9a; G9a H3K9 monomethylation, AlphaScreen, 2 h; Potency, µM (top dose mostly 102 µM), hits mostly inhibitors; hit rate 8.8% among 350,000; AID 504332; also: nearly all actives have a fitted effect of over 75% in size
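Signal arises when biotinylated H3K9 peptide, once monomethylated, bridges streptavidin donor and antibody-captured acceptor beads. Enzyme at 20 nM was preincubated 15 min with test compounds; peptide 500 nM and SAM 20 uM then reacted for 2 h.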
JMJD2A Tudor – inhibitors of human JMJD2A Tudor domain; AID 504339; hit rate 4.4% among 390,000; AlphaScreen JMJD2A-Tudor / H3K4me3 peptide binding; O75164; Potency, µM (top dose mostly 114 µM), actives largely listed as inhibitors; also: nearly all actives have a fitted effect of over 50% in size
HP1b binding inh – blocks HP1-beta chromodomain binding to methylated histone tails | P83916 | AlphaScreen HP1-beta / biotin-H3K9me3 peptide binding | Potency, µM (doses to about 114 µM), hits mostly inhibitors | hit rate 0.56% among 390,000; also: nearly all actives have a fitted effect of over 70% in size
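Compound inhibition of the preformed complex between 50 nM HP1-beta and 50 nM biotinylated H3K9me3 peptide was read by AlphaScreen. Buffer was PBS pH 7.4 with 0.01% Tween-20. Incubations ran 30 min at room temperature, with 10 ug/mL donor/acceptor beads.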
Sfp inh – inhibitors of Bacillus subtilis Sfp phosphopantetheinyl transferase. Biochemical Sfp PPTase activity, qHTS. AID 1490. Potency, µM, usual class: inhibitors. hit rate 3.5% among 310,000. Q9F4F7;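 also: the enzyme is Sfp with the accession as filed and its product quenches rhodamine fluorescence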
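Sfp 15 nM + cpd, 15 min RT; start w/ rhodamine-CoA 5 uM, BHQ-2-YbbR 12.5 uM (final); 50 mM Hepes pH 7.6, 10 mM MgCl2, 0.01% NP-40, 0.01% BSA; read 525/598 nm at 0 and 30 min.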
BAZ2B block – blocks human BAZ2B | Q9UIF8 | AlphaScreen BAZ2B-H3K14Ac peptide displacement | Potency, µM (top dose mostly 114 µM), usual class: inhibitors | hit rate 4.4% among 360,000; also: nearly all actives have a fitted effect of over 60% in size
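AlphaScreen luminescence quantifies BAZ2B engagement of H3K14Ac peptide; the protein and biotinylated peptide are both at 50 nM final, buffer PBS pH 7.4 with 0.01% Tween-20, all steps at room temperature.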
Numbers stand for hits; – = inactive; ? = inconclusive; · = no result shown; ! = a repeat was not active; [ ] = dose if it differs, or a comment. Calls follow the shape of the dose curve; as a rule, active = well fitted curve in the direction sought with a large enough effect; inconclusive = small, poorly fitted or top-dose-only effect, or another doubt; inactive = no such curve, though single readings can be large; an effect the other way counts as inactive or inconclusive.

SMILES	G9a inh	JMJD2A Tudor	HP1b binding inh	Sfp inh	BAZ2B block
CCC(C)(C)n1nnnc1CN(Cc1cc2cc(OC)ccc2[nH]c1=O)C1CCCC1	–	–	–	–	–
Cc1cc([N+](=O)[O-])c(C)cc1-c1ccc(/C=N/NC(=O)Cn2nnnc2N)o1	–	–	–	–	–
CC1CN(CCCCOc2ccc(F)cc2)CC(C)O1 (stereo not given)	10µM	?	50µM	–	50µM
N#Cc1c(Nc2ccc(Cl)cc2)s[nH]c1=O	·	79µM	–	50µM	–
Cc1cc(C(=O)OCC(=O)c2ccc3c(c2)NC(=O)CO3)c2ccccc2n1	?	–	–	–	–
CCN(C(=O)c1ccnn1C)c1ccccc1	?	–	–	–	–
CN(CCc1ccccn1)C(=O)c1ccc(OC(F)(F)F)cc1	–	–	–	–	–
Cc1ccc(N2CCN(S(=O)(=O)c3ccc(C)cc3)CC2)cc1	–	–	–	–	–
COc1ccc(NS(=O)(=O)c2cc(N)ccc2N2CCOCC2)cc1	16µM	–	–	–	–
CC(C)(C)c1cc(Cl)ccc1OCCOCCN1CCCC1	25µM	20µM	–	?	?
O=C(Cn1cc(C(F)(F)F)ccc1=O)Nc1ccc(N2CCOCC2)cc1	–	–	–	–	–
Cc1cccc(N=Nc2ccc(O)c3ncccc23)c1	7.1µM	32µM	?	–	8.9µM
COc1cccc(NC(=O)COC(=O)c2ccc(S(=O)(=O)NCc3ccco3)cc2)c1	–[12.7 µM]	35.5µM	–	–	?
COc1ccc(/C=C2\C(=O)NC(=S)N2C(=O)c2ccc(C)cc2)cc1	?	56µM	–	?	50µM
COc1ccccc1C1CC(c2cccs2)=Nc2ccccc2S1 (stereo not given)	–[12.7 µM]	–	–	50µM	–
O=C(COC(=O)CSc1ccc(F)cc1)NCc1ccco1	–	–	–	·	–
O=c1ccsn1Cc1ccccc1	?	39.8µM	?	0.631µM	56.2µM
CCCCN(CC)C(=O)c1ccc(Cl)cc1	–	–	–	–	–
CNc1ccc(Br)cc(C(=O)/C=C/c2cc(OC)ccc2OC)c1=O	4.47µM	25.1µM	–	–	28.2µM
CN(CC(=O)NCCc1ccc(S(N)(=O)=O)cc1)Cc1ccc(Cl)cc1Cl	–	–	–	–	–
CNC(=S)NCCc1ccccc1	–	–	–	–	–
O=C(NCCN1CCCCC1)Nc1ccc([N+](=O)[O-])cc1	79µM	–	–	–	–
Cc1nc2c(C(=O)N3CCOCC3)cnn2c(C)c1Cc1ccc(Cl)cc1	–[12.7 µM]	–	–	–	–
COc1cc2c(cc1OC)C(c1ccc(-c3ccc(Cl)cc3Cl)o1)=NCC2	?	–	–	28µM	?
CCN(C1CCCCC1)S(=O)(=O)c1c(C)n(C)c(=O)n(C)c1=O	–	–	–	·	–
CCCc1sc(N2CCCC(C(N)=O)C2)nc1-c1ccccc1 (stereo not given)	–	28µM	?	–	?
Cc1ccc(C)c(-c2cc(C(=O)NCc3cccs3)c3ccccc3n2)c1	–[12.7 µM]	–	–	–	–
C[C@@H](N)C1CCC(C(=O)Nc2ccncc2)CC1 (stereo not given in full)	29.9µM!	·	·	–	·
C[C@@H](NC(=O)[C@@H]1Cc2ccccc2CN1)C(=O)NCc1ccco1	50µM	–	–	–	?
CC(Sc1nnc(-c2cccnc2)o1)C(=O)NC1CCCC1 (stereo not given)	–	–	–	·	–

High-throughput results (PubChem BioAssay)
